Experimental data from PubChem BioAssay (EPA / NIEHS).
Several values for one entry are separate records, joined by “and”; a condition that tells them apart may be missing. Identical values can stand only once. Inconclusive results are not listed. The source holds several records for some structures; these can differ, active in one and inactive in another. Activity calls are given as the source filed them. Rule for the calls, unless noted: active = hit-call score of the fitted dose curve at least 0.9, where 1 is the maximum; inconclusive = response in the unintended direction; inactive = score below 0.9.

Key:
[1] = ATG_NF_kB_CIS: Attagene CIS-FACTORIAL HepG2 Assay for human Nuclear Factor Kappa B (NF-kB) (AID 2282991; active = hit-call score of the fitted dose curve at least 0.9, where 1 is the maximum; inactive = score below 0.9); conditions: HepG2 Attagene cis-factorial NF-kB reporter mRNA; actives raise or lower the signal
How it was run: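 Endpoint from a 52-component multiplexed HepG2 reporter panel: cis-regulated transcription units transiently transfected, 24 h dosing, reporter mRNA quantified by RT-PCR and capillary electrophoresis, scored as increase or decrease against DMSO.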

[2] = ATG_NRF2_ARE_CIS: Attagene CIS-FACTORIAL HepG2 Assay for human Nuclear Factor Erythroid 2 Related Factor 2 (NFR2) response to Antioxidant Response Elements (ARE) (AID 2282992; active = hit-call score of the fitted dose curve at least 0.9, where 1 is the maximum; inactive = score below 0.9;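 for AC50: reporter mRNA level measured by RT-PCR and capillary electrophoresis fluorescence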); conditions: HepG2 Attagene ARE/NRF2 reporter, transcription factor activity; actives raise or lower the signal
How it was run: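 Readout: reporter mRNA quantified by RT-PCR plus FAM-labelled primer extension, HpaI digestion and capillary electrophoresis, 24 h after dosing transfected HepG2 cells. Gain or loss of signal is fitted bidirectionally against DMSO baseline.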

[3] = ATG_Oct_MLP_CIS: Attagene CIS-FACTORIAL HepG2 Assay for human Octamer-Binding Transcription Factor (Oct) (AID 2282993; active = hit-call score of the fitted dose curve at least 0.9, where 1 is the maximum; inactive = score below 0.9); conditions: HepG2 Attagene cis-factorial Oct reporter, mRNA; actives raise or lower the signal
How it was run: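 HepG2, transient MRTU transfection, cis promoter elements; 24 h dosing; RT-PCR/CE fluorescence read-out of reporter mRNA; fit both directions vs DMSO.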

[4] = molecular target: Cellular tumor antigen p53 (Homo sapiens) (UniProt P04637); test: ATG_p53_CIS: Attagene CIS-FACTORIAL HepG2 Assay for human p53 Transcription Factor (AID 2282994; active = hit-call score of the fitted dose curve at least 0.9, where 1 is the maximum; inactive = score below 0.9); conditions: HepG2 p53 cis-element reporter, Attagene mRNA; actives raise or lower the signal
How it was run: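 Read-out: reporter mRNA by RT-PCR plus capillary electrophoresis with fluorescence detection. Human HepG2 liver cells carried transfected multi-reporter cis-element constructs, dosed 24 h. Gain or loss of signal fitted bidirectionally against DMSO control.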

[5] = BSK_3C_TissueFactor: BioMAP Diversity Plus: 3C Assay for Tissue Factor Biomarker Activity (AID 2282997; active = hit-call score of the fitted dose curve at least 0.9, where 1 is the maximum; inactive = score below 0.9); conditions: BioMAP 3C HUVEC, tissue factor biomarker readout; actives raise or lower the signal
How it was run: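 Cells used were primary human umbilical vein endothelial cells. They were dosed with chemical, and after 24 h Tissue Factor was quantified by ELISA. Curves were fitted bidirectionally with DMSO as baseline.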

[6] = BSK_3C_VCAM1: BioMAP Diversity Plus: 3C Assay for Vascular cell adhesion molecule 1 (VCAM1) Biomarker Activity (AID 2282999; active = hit-call score of the fitted dose curve at least 0.9, where 1 is the maximum; inactive = score below 0.9); conditions: BioMAP 3C HUVEC, VCAM1 ELISA, cytokine-stimulated; actives raise or lower the signal
How it was run: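 Activity fitted in both directions relative to DMSO, with ELISA measurement of the surface marker on primary HUVEC (3C) at 24 h post-treatment; parallel SRB staining (0.1% SRB, TCA-fixed, 560 nm) flagged overt cytotoxicity.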

[7] = BSK_4H_Eotaxin3: BioMAP Diversity Plus: 4H Assay for Eotaxin 3 Biomarker Activity (AID 2283000; active = hit-call score of the fitted dose curve at least 0.9, where 1 is the maximum; inactive = score below 0.9); conditions: primary human endothelial cells (HUVEC); actives raise or lower the signal
How it was run: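 Endothelial primary cells (human umbilical vein) exposed to compound for 24 h. ELISA detection of Eotaxin-3.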

[8] = molecular target: human Peroxisome Proliferator-activated Receptor alpha (PPARa), PPARA (gene 5465) (UniProt Q07869); test: ATG_PPARa_TRANS: Attagene TRANS-FACTORIAL HepG2 Assay for human Peroxisome Proliferator-activated Receptor alpha (PPARa) (AID 2283001)
How it was run: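 Reporter transcripts quantified by RT-PCR plus capillary electrophoresis after 24 h treatment, fitted upward relative to DMSO. Cells: human HepG2 transiently carrying multiple GAL4-UAS reporter units driven by NR-Gal4 chimeras.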

[9] = molecular target: human Peroxisome Proliferator-activated Receptor delta (PPARd), PPARD (gene 5467) (UniProt Q03181); test: ATG_PPARd_TRANS: Attagene TRANS-FACTORIAL HepG2 Assay for human Peroxisome Proliferator-activated Receptor delta (PPARd) (AID 2283002)
How it was run: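 Cell-based TRANS reporter: HepG2, transient MRTU transfection, 24 h exposure. Readout = reporter mRNA (RT-PCR/CE, 6-FAM). Gain-of-signal fit vs DMSO control.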

[10] = BSK_3C_Proliferation: Cell Proliferation Assessment in the BioMAP Diversity Plus: 3C Assay (AID 2283006; active = hit-call score of the fitted dose curve at least 0.9, where 1 is the maximum; inactive = score below 0.9;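 for AC50: potency may reflect either rise or fall in cell number versus DMSO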); conditions: primary human endothelial cells (HUVEC)
How it was run: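 Proliferation as total protein: sulforhodamine B (0.1%) stain of TCA-fixed subconfluent human umbilical vein endothelial cells, absorbance 560 nm, 48 h after dosing. Activity fitted in both directions against DMSO baseline.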

[11] = molecular target: Peroxisome proliferator-activated receptor gamma (Homo sapiens) (UniProt P37231); test: ATG_PPARg_TRANS: Attagene TRANS-FACTORIAL HepG2 Assay for human Peroxisome Proliferator-activated Receptor-gamma (PPARg) (AID 2283007)
How it was run: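 Endpoint reflects upward reporter mRNA change versus DMSO controls. Setup: transiently transfected HepG2, GAL4-UAS reporters driven by chimeric NR-Gal4, 24 h incubation, RT-PCR with capillary electrophoresis read-out.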

[12] = molecular target: human Retinoic Acid Receptor gamma (RARg), RARG (gene 5916) (UniProt P13631); test: ATG_RARg_TRANS: Attagene TRANS-FACTORIAL HepG2 Assay for human Retinoic Acid Receptor gamma (RARg) (AID 2283009)
How it was run: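 Transactivation of exogenous RARg-Gal4 fusion measured as reporter transcript induction after 24 h in transfected HepG2 cells. RNA reverse-transcribed, amplified, fluorescently labeled and resolved by capillary electrophoresis; increase relative to DMSO.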

[13] = molecular target: Retinoic acid receptor RXR-alpha (Homo sapiens) (UniProt P19793); test: ATG_RXRa_TRANS: Attagene TRANS-FACTORIAL HepG2 Assay for human Retinoid X Receptor alpha (RXRa) (AID 2283012)
How it was run: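 TRANS format reporting activity of exogenous RXRa-Gal4 chimera in transiently transfected HepG2, 24 h exposure. Reporter transcripts quantified by RT-PCR with capillary electrophoresis, with gain of signal scored relative to DMSO.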

[14] = molecular target: human Retinoic Acid Receptor beta (RARb), RARB (gene 5915) (UniProt P10826); test: ATG_RARb_TRANS: Attagene TRANS-FACTORIAL HepG2 Assay for human Retinoic Acid Receptor beta (AID 2283004)
How it was run: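 HepG2, transient MRTU transfection, NR–Gal4 chimera, 24 h treatment; RT-PCR plus CE fluorescence detection of reporter mRNA; gain of signal vs DMSO.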

[15] = molecular target: Retinoic acid receptor alpha (Homo sapiens) (UniProt P10276); test: ATG_RARa_TRANS: Attagene TRANS-FACTORIAL HepG2 Assay for human Retinoic Acid Receptor alpha (RARa) (AID 2283005)
How it was run: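 Reporter transcripts, measured by RT-PCR with fluorescent labeling and capillary electrophoresis after 24 h dosing, reflect activity of an exogenous human RARa–GAL4 fusion in transiently transfected HepG2. Fitted for increase relative to DMSO.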

[16] = molecular target: Nuclear receptor subfamily 1 group I member 2 (Homo sapiens) (UniProt O75469); test: ATG_PXR_TRANS: Attagene TRANS-FACTORIAL HepG2 Assay for human Pregnane X Receptor (PXR) (AID 2283008)
How it was run: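 Trans-factorial format: exogenous NR-Gal4 fusion activity, not endogenous factor, in transfected human HepG2 liver cells. After 24 h dosing, RNA isolated, reverse-transcribed, amplified and resolved by capillary electrophoresis; induction scored versus DMSO.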

[17] = BSK_3C_uPAR: BioMAP Diversity Plus: 3C Assay for Urokinase-type plasminogen activator receptor (uPAR) Biomarker Activity (AID 2282998; active = hit-call score of the fitted dose curve at least 0.9, where 1 is the maximum; inactive = score below 0.9); conditions: BioMAP 3C HUVEC, uPAR biomarker ELISA; actives raise or lower the signal
How it was run: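 A multiplexed primary-cell system built on human umbilical vein endothelium was used, with chemical present for 24 h before reading. Cell-surface uPAR was detected by ELISA; signal change in either direction counted against DMSO.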

[18] = read-out: Intercellular Adhesion Molecule 1 (ICAM1), ICAM1 (gene 3383); test: BSK_3C_ICAM1: BioMAP Diversity Plus: 3C Assay for Intercellular Adhesion Molecule 1 (ICAM1) Biomarker Activity (AID 2283003; active = hit-call score of the fitted dose curve at least 0.9, where 1 is the maximum; inactive = score below 0.9); conditions: primary human endothelial cells (HUVEC); actives raise or lower the signal
How it was run: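 ELISA readout of ICAM1 in human umbilical vein endothelial cells in the 3C system, taken 24 h post-dose. Gain or loss of signal versus DMSO was fitted in both directions, with SRB total-protein staining run in parallel.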

[19] = molecular target: human RAR-related Orphan Receptor beta (RORb), RORB (gene 6096) (UniProt Q92753); test: ATG_RORb_TRANS: Attagene TRANS-FACTORIAL HepG2 Assay for human RAR-related Orphan Receptor beta (RORb) (AID 2283010)
How it was run: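 Read-out is reporter mRNA induction, quantified by RT-PCR with fluorescent capillary electrophoresis, 24 h post-dose in transiently transfected HepG2 expressing exogenous NR-Gal4 chimera. Activity fitted upward versus DMSO.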

[20] = molecular target: human RAR-related Orphan Receptor gamma (RORg), RORC (gene 6097) (UniProt P51449); test: ATG_RORg_TRANS: Attagene TRANS-FACTORIAL HepG2 Assay for human RAR-related Orphan Receptor gamma (RORg) (AID 2283011)
How it was run: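 Activity is scored as increase in GAL4-UAS reporter mRNA over DMSO, detected by fluorescent RT-PCR and capillary electrophoresis in HepG2 cells transiently expressing a RORg-Gal4 chimera, 24 h after dosing.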

Measured: AC50

Sequence of Cellular tumor antigen p53 (Homo sapiens) (P04637 whole entry, looked up): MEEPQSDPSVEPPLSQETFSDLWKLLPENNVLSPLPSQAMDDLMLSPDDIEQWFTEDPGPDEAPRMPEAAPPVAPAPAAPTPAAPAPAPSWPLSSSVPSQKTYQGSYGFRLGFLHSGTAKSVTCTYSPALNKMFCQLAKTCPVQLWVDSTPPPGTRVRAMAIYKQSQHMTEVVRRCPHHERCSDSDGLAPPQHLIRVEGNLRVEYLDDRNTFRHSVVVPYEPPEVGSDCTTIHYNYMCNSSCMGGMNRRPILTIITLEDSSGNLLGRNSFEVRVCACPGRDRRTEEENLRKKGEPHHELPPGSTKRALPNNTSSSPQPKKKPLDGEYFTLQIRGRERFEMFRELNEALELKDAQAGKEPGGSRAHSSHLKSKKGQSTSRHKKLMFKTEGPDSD
Sequence of human Retinoic Acid Receptor gamma (RARg), RARG (gene 5916) (P13631 whole entry, looked up, the tested form may be a part): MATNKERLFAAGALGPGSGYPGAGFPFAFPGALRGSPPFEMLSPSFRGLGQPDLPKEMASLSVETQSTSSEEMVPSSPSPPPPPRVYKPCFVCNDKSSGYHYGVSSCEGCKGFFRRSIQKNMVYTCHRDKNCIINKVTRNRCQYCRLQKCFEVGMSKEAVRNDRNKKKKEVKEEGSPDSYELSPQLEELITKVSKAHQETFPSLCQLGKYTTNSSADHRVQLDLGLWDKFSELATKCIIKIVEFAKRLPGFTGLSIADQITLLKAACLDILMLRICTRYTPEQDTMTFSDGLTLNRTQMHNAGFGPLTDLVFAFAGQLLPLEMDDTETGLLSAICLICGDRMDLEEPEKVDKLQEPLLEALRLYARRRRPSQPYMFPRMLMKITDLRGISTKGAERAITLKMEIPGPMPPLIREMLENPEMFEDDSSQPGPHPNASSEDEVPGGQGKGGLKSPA
Sequence of Peroxisome proliferator-activated receptor gamma (Homo sapiens) (P37231 whole entry, looked up, the tested form may be a part): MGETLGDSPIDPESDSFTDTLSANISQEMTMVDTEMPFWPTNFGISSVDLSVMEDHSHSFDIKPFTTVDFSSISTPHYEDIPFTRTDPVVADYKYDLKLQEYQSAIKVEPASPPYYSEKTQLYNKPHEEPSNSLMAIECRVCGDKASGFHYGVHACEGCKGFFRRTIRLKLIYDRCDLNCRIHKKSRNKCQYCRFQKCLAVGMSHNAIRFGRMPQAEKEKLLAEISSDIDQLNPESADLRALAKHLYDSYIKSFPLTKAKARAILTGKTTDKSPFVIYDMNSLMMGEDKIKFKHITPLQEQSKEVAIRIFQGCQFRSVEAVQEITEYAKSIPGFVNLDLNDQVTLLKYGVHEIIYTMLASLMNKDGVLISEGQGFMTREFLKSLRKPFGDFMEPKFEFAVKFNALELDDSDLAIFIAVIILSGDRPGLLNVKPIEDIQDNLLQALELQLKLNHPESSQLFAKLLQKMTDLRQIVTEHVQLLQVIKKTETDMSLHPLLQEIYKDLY
Sequence of human RAR-related Orphan Receptor gamma (RORg), RORC (gene 6097) (P51449 whole entry, looked up, the tested form may be a part): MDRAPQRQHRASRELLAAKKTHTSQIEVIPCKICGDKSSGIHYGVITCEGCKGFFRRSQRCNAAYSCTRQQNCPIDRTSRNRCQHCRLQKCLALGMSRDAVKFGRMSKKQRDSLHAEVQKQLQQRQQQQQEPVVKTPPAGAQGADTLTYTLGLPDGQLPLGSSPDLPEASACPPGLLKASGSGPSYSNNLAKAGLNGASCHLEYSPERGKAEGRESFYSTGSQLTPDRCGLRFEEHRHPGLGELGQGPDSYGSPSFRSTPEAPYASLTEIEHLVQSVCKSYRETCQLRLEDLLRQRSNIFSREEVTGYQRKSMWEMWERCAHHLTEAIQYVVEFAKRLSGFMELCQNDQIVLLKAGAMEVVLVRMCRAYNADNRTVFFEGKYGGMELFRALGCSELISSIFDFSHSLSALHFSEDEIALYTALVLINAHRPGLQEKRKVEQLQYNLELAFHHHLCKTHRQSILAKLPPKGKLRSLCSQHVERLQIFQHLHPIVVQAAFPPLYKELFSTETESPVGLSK
Sequence of human Peroxisome Proliferator-activated Receptor alpha (PPARa), PPARA (gene 5465) (Q07869 whole entry, looked up, the tested form may be a part): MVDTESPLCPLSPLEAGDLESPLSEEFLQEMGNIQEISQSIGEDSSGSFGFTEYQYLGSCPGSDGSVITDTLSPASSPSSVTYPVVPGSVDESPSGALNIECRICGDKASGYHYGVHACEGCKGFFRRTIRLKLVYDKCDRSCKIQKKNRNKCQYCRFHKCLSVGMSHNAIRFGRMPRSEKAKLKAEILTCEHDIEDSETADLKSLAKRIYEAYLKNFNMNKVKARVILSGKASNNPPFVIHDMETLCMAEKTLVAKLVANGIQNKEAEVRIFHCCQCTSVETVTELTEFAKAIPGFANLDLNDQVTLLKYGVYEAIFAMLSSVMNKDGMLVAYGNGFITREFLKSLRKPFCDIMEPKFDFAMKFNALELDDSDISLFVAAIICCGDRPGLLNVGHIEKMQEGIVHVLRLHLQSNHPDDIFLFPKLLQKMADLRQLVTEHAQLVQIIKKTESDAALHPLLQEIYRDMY
Sequence of Retinoic acid receptor RXR-alpha (Homo sapiens) (P19793 whole entry, looked up, the tested form may be a part): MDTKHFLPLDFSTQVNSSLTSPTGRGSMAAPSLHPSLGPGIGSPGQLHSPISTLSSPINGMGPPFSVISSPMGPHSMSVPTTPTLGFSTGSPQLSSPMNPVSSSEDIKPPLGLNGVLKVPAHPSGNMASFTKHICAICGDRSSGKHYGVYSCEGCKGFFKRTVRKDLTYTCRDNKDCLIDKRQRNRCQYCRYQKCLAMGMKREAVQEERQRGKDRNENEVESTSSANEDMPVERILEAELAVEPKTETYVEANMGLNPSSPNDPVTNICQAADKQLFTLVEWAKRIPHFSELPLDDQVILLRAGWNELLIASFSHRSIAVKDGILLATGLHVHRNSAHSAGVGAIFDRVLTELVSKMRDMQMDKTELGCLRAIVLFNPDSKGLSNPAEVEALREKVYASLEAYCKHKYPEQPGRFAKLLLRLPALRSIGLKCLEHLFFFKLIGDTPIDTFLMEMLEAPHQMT
Sequence of Nuclear receptor subfamily 1 group I member 2 (Homo sapiens) (O75469 whole entry, looked up, the tested form may be a part): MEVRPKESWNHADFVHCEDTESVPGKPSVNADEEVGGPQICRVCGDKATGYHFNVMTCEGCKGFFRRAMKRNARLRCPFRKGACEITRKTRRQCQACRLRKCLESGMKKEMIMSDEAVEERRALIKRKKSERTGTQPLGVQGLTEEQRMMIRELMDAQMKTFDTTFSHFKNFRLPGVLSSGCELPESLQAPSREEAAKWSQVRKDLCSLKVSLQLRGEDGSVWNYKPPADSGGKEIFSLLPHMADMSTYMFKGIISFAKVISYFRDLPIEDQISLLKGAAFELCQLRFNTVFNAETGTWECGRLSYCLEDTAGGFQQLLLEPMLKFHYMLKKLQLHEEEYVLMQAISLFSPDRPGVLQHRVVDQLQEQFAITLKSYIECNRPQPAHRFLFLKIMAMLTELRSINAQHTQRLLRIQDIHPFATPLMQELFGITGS
Sequence of human Retinoic Acid Receptor beta (RARb), RARB (gene 5915) (P10826 whole entry, looked up, the tested form may be a part): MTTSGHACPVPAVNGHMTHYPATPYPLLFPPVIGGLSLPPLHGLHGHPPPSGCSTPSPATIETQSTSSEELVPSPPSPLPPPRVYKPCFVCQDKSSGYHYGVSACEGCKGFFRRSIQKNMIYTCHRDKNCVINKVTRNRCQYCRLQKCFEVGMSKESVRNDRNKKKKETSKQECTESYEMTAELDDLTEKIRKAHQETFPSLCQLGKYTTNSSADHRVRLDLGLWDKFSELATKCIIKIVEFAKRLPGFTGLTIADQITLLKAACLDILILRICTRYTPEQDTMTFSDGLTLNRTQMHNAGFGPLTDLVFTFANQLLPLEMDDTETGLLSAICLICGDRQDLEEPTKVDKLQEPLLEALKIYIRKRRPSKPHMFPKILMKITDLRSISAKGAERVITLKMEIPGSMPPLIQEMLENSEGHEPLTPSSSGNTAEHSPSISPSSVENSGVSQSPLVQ
Sequence of Retinoic acid receptor alpha (Homo sapiens) (P10276 whole entry, looked up, the tested form may be a part): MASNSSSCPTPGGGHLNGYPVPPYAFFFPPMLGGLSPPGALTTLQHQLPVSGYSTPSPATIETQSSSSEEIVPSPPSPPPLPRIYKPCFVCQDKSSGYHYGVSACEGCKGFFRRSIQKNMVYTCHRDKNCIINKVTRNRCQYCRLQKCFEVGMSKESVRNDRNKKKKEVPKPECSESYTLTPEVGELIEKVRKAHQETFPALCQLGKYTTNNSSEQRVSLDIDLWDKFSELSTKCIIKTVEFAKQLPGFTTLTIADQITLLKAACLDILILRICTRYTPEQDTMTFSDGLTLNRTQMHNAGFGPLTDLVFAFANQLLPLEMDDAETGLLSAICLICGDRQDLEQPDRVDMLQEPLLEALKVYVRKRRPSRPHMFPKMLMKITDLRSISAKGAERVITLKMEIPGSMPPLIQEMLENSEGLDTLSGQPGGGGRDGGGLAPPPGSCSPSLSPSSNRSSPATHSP
Sequence of human Peroxisome Proliferator-activated Receptor delta (PPARd), PPARD (gene 5467) (Q03181 whole entry, looked up): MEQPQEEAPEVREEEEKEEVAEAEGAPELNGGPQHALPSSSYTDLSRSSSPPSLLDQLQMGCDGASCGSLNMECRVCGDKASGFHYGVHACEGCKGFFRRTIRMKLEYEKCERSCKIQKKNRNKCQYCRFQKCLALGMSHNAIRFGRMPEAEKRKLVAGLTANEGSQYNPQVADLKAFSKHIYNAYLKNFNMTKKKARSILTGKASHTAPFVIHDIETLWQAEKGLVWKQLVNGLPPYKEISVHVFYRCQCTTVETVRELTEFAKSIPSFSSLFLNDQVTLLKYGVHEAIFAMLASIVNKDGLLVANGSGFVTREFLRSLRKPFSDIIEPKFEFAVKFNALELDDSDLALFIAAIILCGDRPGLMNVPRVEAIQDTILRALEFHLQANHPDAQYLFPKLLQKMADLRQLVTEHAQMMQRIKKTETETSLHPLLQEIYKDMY

CCOC(=O)CN[C@@H](C(=O)N1CC[C@H]1C(=O)NCc1ccc(/C(N)=N/O)cc1)C1CCCCC1
not listed: [14] | [15] | [16] | [17] | [18] | [19] | [20]
inactive: all other assays above

O=C(NCc1ncc(C(F)(F)F)cc1Cl)c1c(Cl)cccc1Cl
active: [1] 21.8 µM | [2] 1.97 µM | [11] 13.7 µM | [16] 675 nM
not listed: [17] | [18] | [19] | [20]
inactive: all other assays above

OCCN1CN(CCO)CN(CCO)C1
active: [2] 56.5 µM | [3] 160 µM | [5] 20 µM | [17] 32.6 µM | [6] 32.8 µM | [7] 30.2 µM | [18] 29.4 µM | [10] 24.2 µM
not listed: [16]
inactive: all other assays above

CC1=NN(c2ccccc2)C(=O)C1
active: [5] 4.46 µM | [11] 57.1 µM and 17.3 µM
not listed: [12] | [14] | [17] | [18]
inactive: all other assays above

CC(C)C=O
inactive: [1] | [2] | [3] | [4] | [8] | [9] | [14] | [15] | [11] | [16] | [12] | [19] | [20] | [13]
active: [2] 64.6 µM

CCCCCCCCCC=CCC1CC(=O)OC1=O (stereo unspecified)
active: [1] 54.9 µM
inactive: [2] | [3] | [4] | [8]

CC1CNCC(C)O1 (stereo unspecified)
inactive: [1] | [2] | [3] | [4] | [8] | [14] | [11] | [16] | [12] | [13]

CCCCCCc1ccc(N)cc1
inactive: [1] | [3] | [8] | [9] | [11] | [16] | [13]
active: [2] 2.51 µM | [4] 6.32 µM

COC(=O)C(F)(F)C(F)(F)C(F)(F)F
inactive: [1] | [2] | [3] | [4] | [8] | [9] | [11] | [13]

O=c1cc(-c2ccccc2)oc2ccc3ccccc3c12
active: [2] 182 nM and 134 nM | [11] 0.708 µM
inactive: [1] | [3] | [4] | [8] | [9] | [11] | [19] | [13]

c1cc2cccc3c4cccc5cccc(c(c1)c23)c54
inactive: [1] | [3] | [4] | [8] | [9] | [14] | [11] | [16] | [19] | [20]
active: [2] 19.8 µM

O=CC(F)(F)C(F)(F)C(F)(F)C(F)F
inactive: [1] | [2] | [3] | [4] | [8] | [9] | [11] | [16] | [19] | [13]

O=C(OC(=O)C(F)(F)C(F)(F)F)C(F)(F)C(F)(F)F
not listed: [5] | [6] | [7] | [10] | [14] | [17] | [18] | [19]
inactive: all other assays above

CCCCCCCCC1CCC(=O)O1 (stereo unspecified)
inactive: [1] | [2] | [3] | [4] | [8] | [9] | [11] | [16] | [19] | [20] | [13]

C=CC(=O)OCCN(CC)CC
active: [2] 144 µM | [3] 48.9 µM | [4] 169 µM
inactive: [1] | [8] | [14] | [15] | [11] | [12] | [13]

CCOC(C)=O
not listed: [5] | [6] | [7] | [10] | [13] | [15] | [17] | [18]
inactive: all other assays above

CCCCc1ccc2ccccc2c1S(=O)(=O)O
active: [2] 8.84 µM | [11] 45.4 µM | [16] 2670 nM
inactive: [1] | [3] | [4] | [8] | [9] | [12] | [19] | [20]

Cc1cncc(C)c1
inactive: [1] | [2] | [3] | [4] | [8] | [9] | [11]

FC(F)(F)C(F)(F)C(F)(F)C(F)(F)I
inactive: [1] | [2] | [3] | [4] | [8] | [9] | [14] | [11] | [16] | [20] | [13]
